Measured values from PubChem BioAssay AID652058 (Broad Institute, 2013).
Among all 1,200 compounds or so, about 870 (72%) were called active. Roughly 3% stayed inconclusive and do not appear here.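 How the source made its calls: active means every test run fits a falling curve whose half-maximal concentration is at most twice the top valid dose; inconclusive means runs disagree, or flat 30 to 70% inhibition, or poor fit; inactive means every run inactive: flat, rising or weaker potency.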 The set was probably picked from earlier hits. A selection follows. Potency and affinity values are given separately.

experiment: blockers of HIV-1 ZM109 envelope-driven cell-cell fusion – HeLa effector, CEM target cells, luciferase, cherry-pick, dose response (AID 652058); details: HeLa Env/CEM cell fusion, 16-24 h; series mostly up to 35 µM; activity change, negative = inhibition: at the top concentration;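 further: 0% = neutral control wells and -100% = maraviroc 300 nM wells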

Activity change, negative = inhibition, inactive:
Cc1[nH]c2ccccc2c1/C=N\NC(=O)c1ccccc1Cl 39.8%
COc1ccc(CCNC(=O)C2CCCN(Cc3nc(-c4cccc(Cl)c4)oc3C)C2)cc1OC (centres undefined) -35.4%
O=C(NCc1cccc(F)c1)[C@@H]1[C@@H](CO)[C@@H]2Cn3c(ccc(-c4cccnc4)c3=O)[C@H]1N2CC1CC1 -17.1%
CCCNC(=O)N1[C@H](C#N)[C@H](c2ccc(-c3cccc(OC)c3)cc2)[C@@H]1CO 127%
N#C[C@@H]1[C@H](c2ccc(-c3ccccc3F)cc2)[C@@H](CO)N1C(=O)Cc1ccccc1 -31.2%
S=c1nc[nH]c2c1[nH]c1ccc(Cl)cc12 77%
Cc1cc(C(=O)CN2C(=O)c3ccccc3S2(=O)=O)c(C)n1C(C)C -55.3%
Cc1onc(-c2ccccc2)c1C(=O)NC(=S)NNC(=O)c1ccc(O)cc1 41%
Cc1onc(-c2ccccc2)c1C(=O)Nc1ccc(Br)cc1Cl -20.5%
CO[C@@H]1CN(C)C(=O)c2cc(NS(=O)(=O)c3ccc(C)cc3)ccc2OC[C@H](C)N(C(=O)NC(C)C)C[C@@H]1C 59.6%
CCS(=O)(=O)Nc1ccc2c(c1)C(=O)N(C)C[C@H](OC)[C@@H](C)CN(C(=O)C1CCC1)[C@H](C)CO2 101%
COc1ccc(S(=O)(=O)NC[C@@H]2CC[C@H]3[C@H](CN3Cc3cc(F)ccc3F)O2)cc1 19.1%
CO[C@H]1CN(C)C(=O)c2cc(NC(=O)C3CCOCC3)ccc2OC[C@H](C)N(Cc2nccs2)C[C@H]1C -16.3%
CO[C@@H]1CN(C)C(=O)c2ccc(NS(C)(=O)=O)cc2OC[C@@H](C)N(C(=O)C2CCCCC2)C[C@H]1C 135%
CCCC(=O)Nc1ccc2c(c1)OC[C@@H](C)N(C(=O)CN(C)C)C[C@H](C)[C@@H](OC)CN(C)C2=O -17.8%
CCC(=O)Nc1ccc2c(c1)C(=O)N(C)C[C@@H](OC)[C@H](C)CN(C(=O)CC)[C@@H](C)CO2 55.8%
CCCC(=O)Nc1ccc2c(c1)C(=O)N(C)C[C@@H](OC)[C@@H](C)CN(Cc1nccs1)[C@@H](C)CO2 1.12%
Clc1ccc2c(c1)C1=C(C(c3ccncc3)O2)C(c2ccc(Br)cc2)n2ncnc2N1 (centres undefined) 36.6%
COc1ccc(CC(=O)Nc2cccc(S(=O)(=O)N3CCCCCC3)c2)cc1OC -2.63% [at 16 µM]
CC1CCCC(C)N1CCCNC(=O)c1nn(C)c2c1CSc1ccccc1-2 (centres undefined) 20.6%
CN1C(=O)C2(c3ccccc31)N(C)CC(c1ccccc1)C21SC(=S)N(Cc2ccco2)C1=O (centres undefined) 6.82%
O=C(Nc1ccc(S(=O)(=O)N2CCCC2)cc1)c1ccc(CN2CCOCC2)cc1 -10.5%
CCN(CC)c1ccc(/C=N/N2C(C)CCCC2C)c(O)c1 (centres undefined) 35.2%
Nc1nonc1C(=O)NCCNCc1cc(Br)ccc1OCc1ccccc1F -2.3%
Cn1c(SCc2nc(-c3ccc(Cl)cc3)no2)nnc1-c1cccs1 -18.2%
O=C(COC(=O)c1cc(S(=O)(=O)N2CCOCC2)ccc1O)NCc1ccc2c(c1)OCO2 2.67%
Cc1ccc(COC(=O)c2cc(S(=O)(=O)N3CCCCC3)ccc2N2CCOCC2)cc1 47%
CCNC1CCC(Nc2ccnc3cc(Cl)ccc23)CC1 (centres undefined) -13.6%
CCC(C)NS(=O)(=O)c1ccc(S(=O)(=O)N2CCCC3(CCCCC3)C2)cc1 (centres undefined) -47.6%
CC(=O)Nc1ccc(NC(=O)CN(c2ccc(C34CC5CC(CC(C5)C3)C4)cc2)S(C)(=O)=O)cc1 197%
CC(CCc1ccco1)NC(=O)CCc1nnc2ccc(NCc3ccccc3Cl)nn12 (centres undefined) 147%
CCOc1ccccc1CNc1ncnc2ccc(-c3c(C)noc3C)cc12 -26.9%
OCC[C@@H]1C[C@@H](O)[C@H](O)[C@]2(OCc3ccccc32)O1 -30.9%
Cc1ccc2c(c1)c1c3n2CCN(CCC#N)C3CCC1 (centres undefined) 72.5%
COc1ccccc1S(=O)(=O)n1cc(Cc2ccccc2)c(N)n1 2.38%
CCCCCn1c(C(C)NC(=O)CCC)nc2ccccc21 (centres undefined) -31%
COc1ccc(/C(C)=N/NC(=O)c2cccc(S(=O)(=O)N3CCCC3)c2)c(O)c1 -36.4% [at 16 µM]
CCc1nc2ccccc2c(C(=O)OCC(=O)Nc2cccc(S(=O)(=O)N3CCOCC3)c2)c1C 168%
COc1ccc(C(O)c2nc3ccccc3n2C)cc1OC (centres undefined) -23.7%
C=CCNc1nc2c(c(=O)n(C)c(=O)n2C)n1CCCCCC 155%
Cc1cc2c3c(c1)C1(SCC(=O)N1c1ccc(F)cc1)C(=O)N3C(C)(C)CC2C (centres undefined) -68.3% [at 15 µM]
Nc1cc2c(cc1Br)[nH]c(=O)c1ccccc12 -25.2%
CCc1nnc(NC(=O)[C@@H](NC(=O)c2cccc(S(=O)(=O)N(CC)CC)c2)C(C)C)s1 39.5%
COc1ccc(N2CCN(C(=O)C3CCC(Cn4c(=S)[nH]c5ccccc5c4=O)CC3)CC2)cc1 (centres undefined) -44.6%
Fc1ccc(-n2nnnc2-c2cnc(-c3cccs3)nc2C(F)(F)F)cc1 91% [at 16 µM]
O=C(N/N=C/c1ccc(-n2ccnc2)cc1)c1cccs1 73.5%
Cc1ccc2c(c1)c1c3n2CCN(CC(N)=O)C3CCC1 (centres undefined) 81.6%
COc1ccc2[nH]c3c(N4CCC(O)(c5cccc(C(F)(F)F)c5)CC4)ncnc3c2c1 -82.8%
CCOC(=O)C(C)Oc1cccc2c(=O)n(CC(=O)NCCc3ccc(OC)c(OC)c3)ccc12 (centres undefined) -38.6%
CC1(C(=O)NCc2ccc3c(c2)OCO3)CCN1Cc1csc2ccccc12 (centres undefined) -13.3%
COc1ccc(NS(=O)(=O)c2cccc(C(=O)NNC(=O)CNC(=O)c3ccc(C)cc3)c2)cc1 35.8%
COc1ccc(NS(=O)(=O)c2ccc3c(c2)OCCO3)cc1OC -10.5%
O=C(Cc1ccc(Cl)cc1Cl)Nc1ccncc1 -15.2%
COc1ccc(/C=C/c2nc(S(=O)(=O)c3ccccc3)c(NCCCN(C)C)o2)cc1OC -36.4% [at 16 µM]
COC(=O)c1ccc(NC(=O)c2ccc(CN3CCOCC3)cc2)cc1 -20.5%
Nc1ccn([C@@H]2O[C@H](C(=O)NCc3ccc4c(c3)OCO4)[C@@H](O)[C@H]2O)c(=O)n1 14.6%
CC(C)CC#Cc1ccc2c(c1)O[C@@H](CN(C)S(=O)(=O)c1ccc(F)cc1)[C@H](C)CN([C@@H](C)CO)S2(=O)=O -29.4%
Cc1cc2ncn(S(=O)(=O)N3CCCCC3)c2cc1C 1.39%
CCN1CCN(S(=O)(=O)c2ccc(Cl)c(C(=O)Nc3ccccc3N3CCCC3)c2)CC1 21.8%
